Screens (PubChem BioAssay)
DT40 TDP1 no CPT: qHTS for Inhibitors of human tyrosyl-DNA phosphodiesterase 1 (TDP1): qHTS in cells in absence of CPT; AID 686978, 2013; DT40 Tdp1-/- hTDP1 cells, no CPT, ATP luminescence, 48 h; actives 15% (n = 420,000); Potency, µM (highest dose often 46.2 µM), actives largely listed as inhibitors; further: nearly all actives have a fitted effect of over 55% in size
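Stably hTDP1-transfected Tdp1-null chicken DT40 cells were treated with library compounds minus camptothecin and grown for at least 48 hr at 37 °C, after which cellular ATP was quantified by luminescence.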
DT40 TDP1 CPT: DT40-hTDP1 cell growth loss with CPT. chicken DT40 Tdp1-/-;hTDP1 cells + 20 nM CPT, ATP luminescence, 48 h. actives 12% (n = 420,000). Potency, µM (titrated, usually from 46.2 µM), hits mostly inhibitors; further: nearly all actives have a fitted effect of over 55% in size
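Chicken DT40 Tdp1-/- cells stably complemented with human TDP1 were seeded at 400 cells/well in medium containing 20 nM camptothecin, exposed to pin-transferred compounds, and grown at 37 °C for at least 48 hr. Viability was read as ATP luminescence.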
IL1B secr inh: inflammasome signaling inhibition, IL-1 beta readout; THP-1 LPS/ATP IL-1B secretion, AlphaLISA, 16 h; stronger effect = lower value; activity change, % at 57.5 µM; actives 4.7% (n = 360,000); AID 743279; in the data active means activity change below about -50%; inconclusive means mostly about -30% to -49%
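Secreted IL-1B measured by AlphaLISA bead assay after 16 h compound exposure of THP-1 cells; compounds (final up to 57.5 uM) added 1 h before LPS (250 ng/mL) and ATP (1.25 mM) stimulation; lower signal means less secretion.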
S-ASM inh: human S-ASM enzyme inhibition; placental ASM, HMU-PC fluorogenic substrate, 60 min; Potency, µM (highest dose often 57.5 µM), usual class: inhibitors; actives 0.006% (n = 340,000)
Target sequence (P17405 47-631 limits assumed): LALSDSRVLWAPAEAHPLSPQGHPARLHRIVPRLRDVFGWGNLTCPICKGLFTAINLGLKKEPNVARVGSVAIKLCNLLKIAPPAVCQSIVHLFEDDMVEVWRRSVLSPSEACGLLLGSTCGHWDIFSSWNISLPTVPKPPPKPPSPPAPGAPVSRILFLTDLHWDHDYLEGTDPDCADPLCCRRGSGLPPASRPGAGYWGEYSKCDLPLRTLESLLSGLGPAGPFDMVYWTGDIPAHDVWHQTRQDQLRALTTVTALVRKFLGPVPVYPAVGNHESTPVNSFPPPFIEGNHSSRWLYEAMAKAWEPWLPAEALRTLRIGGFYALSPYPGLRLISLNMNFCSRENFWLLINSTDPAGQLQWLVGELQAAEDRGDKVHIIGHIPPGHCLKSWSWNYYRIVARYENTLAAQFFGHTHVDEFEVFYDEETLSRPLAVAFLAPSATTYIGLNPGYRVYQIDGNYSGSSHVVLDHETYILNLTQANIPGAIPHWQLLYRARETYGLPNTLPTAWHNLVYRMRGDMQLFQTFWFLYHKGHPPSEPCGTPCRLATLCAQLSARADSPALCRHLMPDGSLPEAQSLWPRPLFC
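Human placenta-derived ASM enzyme was preincubated with compound for 10 minutes at room temperature, then given fluorogenic substrate HMU-PC0 (9 uM final) for 60 minutes at 37 °C; a pH 10 stop preceded fluorescence reading at Ex 386/Em 447 nm.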
HepG2 viability: counter-screen for TGF-b inhibitors: cytotoxicity in HepG2 cells; HepG2 CAGA-GFP viability, ATP luminescence, 18 h; Potency, µM (doses to about 46.1 µM), hits mostly cytotoxic; actives 0.76% (n = 410,000)
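CellTiter-Glo luminescence gave cytotoxicity after 18 hours at 37 degrees C. The cells were HepG2 CAGA-GFP in 1% FBS DMEM, stimulated with 500 pg/mL TGF-beta after compound addition. %Activity was normalised to no-cell wells (complete cell-killing) and DMSO (no toxicity), and curves were fitted and classified.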
TGFb SMAD3 inh: TGF-b pathway inhibition | HepG2 CAGA-GFP TGF-b/SMAD3 reporter, GFP fluorescence, 18 h; TGF-beta stimulated, 500 pg/mL final | Potency, µM (highest dose often 46.1 µM), hits mostly inhibitors | actives 1.2% (n = 410,000) | AID 588855; further: nearly all actives have a fitted effect of over 65% in size
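HEPG2 CAGA-GFP, 1000 cells/well; 2 h settle, 37 C; cpd via pin tool; TGF-b 500 pg/mL final; 18 h, 37 C; GFP imaging ex488/em500-530; %Activity normalised to -TGF-b and +DMSO controls; CRC fit, curve class.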
Hits are given with their value; - = inactive; ? = inconclusive; . = not tested or not shown; ! = not active in a repeat. Only some compounds are listed: those with a hit (about 19% of all), similar ones and a draw of the others. Unless noted, the call rests on the fitted dose curve; in most records, active means well fitted curve in the direction sought with a large enough effect; inconclusive means small, poorly fitted or top-dose-only effect, or another doubt; inactive means no such curve, though single readings can be large; an effect the other way counts as inactive or inconclusive.

SMILES | DT40 TDP1 no CPT | DT40 TDP1 CPT | IL1B secr inh | S-ASM inh | HepG2 viability | TGFb SMAD3 inh
Cc1ccc(S(=O)(=O)Oc2ccccc2/C=N/N=C(N)N)cc1 | 18µM | ? | -127 | - | - | ?
COc1cc(CN2CCC(CO)(CCOc3ccccc3)CC2)cc(OC)c1OC | - | - | - | - | - | -
CC1Cc2[nH]c(=S)[nH]c(=O)c2C(c2ccc(C(C)C)cc2)O1 (stereo not given) | - | - | - | . | . | .
CC(=O)c1csc(-c2cccc(-c3nc4ccc(Cl)cn4c3NC3CCCCC3)c2)c1 | ? | 21µM | - | - | - | -
Cc1cc(C(=O)N2CCN(c3ccccc3)CC2)c(C)o1 | - | - | - | - | - | -
OC[C@@H]1CCC[C@@H](n2cnc3c(=S)nc[nH]c32)O1 | - | ? | . | . | - | -
Cc1cc(O)c(Oc2cc(C)cc(O)c2O)c(O)c1 | 5.17µM | 4.61µM | - | - | - | ?
COc1ccccc1CNC(=O)C1CC2Cn3c(nc4cc(C)c(C)cc43)C2N1C (stereo not given) | - | - | - | - | - | -
COc1ccc(-c2c(-c3cc(OC)cc(OC)c3)n(C)c3ccc(-c4cc(F)cc(OC)c4)cc23)cc1 | 16µM | ? | - | - | - | -
CCC(CC)C(=O)Nc1cccc(C(=O)Nc2ccc3c(c2)OCO3)c1 | ? | 25.9µM | - | - | - | -
COc1cccc(CNC(=O)CCc2c(C)nc3c(c(C)nn3-c3ccc(C)c(C)c3)c2C)c1 | 20.6µM | 20.6µM | . | . | - | -
Oc1cc(-c2ccncc2)cc2cccnc12 | . | . | . | - | 11µM | ?
CCn1cc(SCC(=O)N2CCc3ccccc32)c2ccccc21 | 21µM | ? | - | - | - | -
COc1ccc(-c2nc3c4ccccc4ccn3c2Cc2cccc(F)c2)cc1OC | ? | ? | - | . | - | ?
COc1cccc(NC(=O)c2ccc(-c3nc(COc4ccc(C)cc4)c(C)o3)cc2)c1 | ? | ? | . | . | - | -
CCOC(=O)[C@]12CCC=C1N(Cc1cccc3ccccc13)C(=O)[C@H](CC(=O)NCCCCc1ccccc1)C2 | 16µM | 23µM | -70 | . | . | .
Nc1c(C(=O)NCc2ccco2)nnn1Cc1ccccc1 | - | - | - | - | - | -
Cc1cc(C)c2c(SC(C)C)nc(N)nc2n1 | 18µM | ? | - | - | - | -
CCCc1nc(SCc2ccc(OCC)cc2)n[nH]1 | ? | - | - | - | - | -
CC(C)c1ccc2oc(-c3ccc(Cl)c(NC(=O)c4cccs4)c3)nc2c1 | . | . | . | . | - | -
Cc1oc(-c2cccc(Cl)c2)nc1CN1CCC(C(=O)NCc2ccc(F)cc2)CC1 | 14.6µM | ? | . | . | - | -
O=C(O)c1cc(-c2ccc(C(F)(F)F)cc2)nc2n[nH]c(-c3ccccc3)c12 | - | - | . | . | - | -
Cc1ccc(CCNS(=O)(=O)c2ccc(C)cc2)cc1 | - | ? | - | - | - | -
Cc1ccc2c3c([nH]c2c1C)-c1nonc1CC3 | - | - | - | - | - | -
COc1ccc(N(C(=O)C2COc3ccccc3O2)C(C(=O)NC2CCCCC2)c2ccccc2)cc1OC (stereo not given) | ? | ? | - | - | - | -
SMILES | DT40 TDP1 no CPT | DT40 TDP1 CPT | IL1B secr inh | S-ASM inh | HepG2 viability | TGFb SMAD3 inh
CC(=O)c1ccc(NC(=O)/C(Cl)=C/c2ccccc2)cc1 | - | - | -62.5 | - | - | -
CC(C)c1ccc(C(=O)Nc2ccc(-c3nc4ccccc4s3)c(Cl)c2)cc1 | 7.31µM | 6.51µM | . | . | - | -
O=C(Nc1ccccc1Cl)C1CCCN1C(=O)OCc1ccccc1 (stereo not given) | - | - | - | - | - | -
CC(C)Oc1cccc(C(=O)C2CCCN(C(=O)c3noc4c3CCCC4)C2)c1 (stereo not given) | 21µM | 18µM | - | - | - | -
CCOc1ccccc1C=C1CCc2ccccc2C1=O | ? | ? | - | . | - | -
COc1ccccc1CNC(=O)C1CC(c2cccc([N+](=O)[O-])c2)=NO1 (stereo not given) | 23µM | 16µM | - | - | - | -
CCCCn1c(N)c(-c2nc3ccccc3o2)c2c([N+](=O)[O-])nn(C)c(=O)c21 | - | - | - | - | - | -
CNc1ncnc2c1ncn2[C@H]1CN(C2CCCC2)C[C@@H](CO)O1 | - | 1.6µM | - | . | - | -
COc1ccc(-c2ccc(C(=O)Nc3ccc4c(c3)OCO4)c3occc23)c(C)c1 | ? | ? | ? | . | - | -
CCCCOc1cc(C(=O)NCCN(CC)CC)c2ccccc2n1 | 7.3µM | 21µM! | -50! | - | - | -
CSCCC(NS(=O)(=O)c1ccc(C)cc1)C(=O)NC1CCCCCC1 (stereo not given) | 20.6µM | ? | - | - | - | -
CC1(C)Cc2c(cnn2-c2cccc(F)c2)C(NC(=O)CCN2CCCC2=O)C1 (stereo not given) | - | - | - | - | - | -
CC(=O)Nc1cccc(NC(=O)CSc2nc(=O)n(CCCN3CCOCC3)c3c2CCC3)c1 | - | - | - | . | - | -
Cc1ccsc1C(=O)Nc1cccc(S(=O)(=O)N(C)C)c1 | - | - | - | - | - | -
COC(=O)c1ccccc1N/C=C1\CCc2c(c(C)nn2-c2ccccn2)C1=O | ? | 16µM | - | - | - | -
COc1ccccc1Oc1ccc(N/C=C/C(=O)c2ccco2)cc1 | 18µM | ? | -52 | - | - | -
COc1ccc(C(C)(C)C)cc1NC(=O)CCN1C(=O)NC(C)(C)C1=O | - | - | - | - | - | -
O=C(CN1CCCC1)Nc1cc(C(F)(F)F)cc(C(F)(F)F)c1 | - | - | -69 | - | - | -
